Source: PubChem BioAssay (National Center for Advancing Translational Sciences (NCATS))
Shiga inhibitor = Shiga toxin inhibition; Vero cells, Shiga toxin protein synthesis inhibition reporter; inhibition, % at 38.7 µM; 9.2% of 290,000 active; in the data active = inhibition mostly above about 28%, no sharp cut-off; inactive = mostly below about 43%; also: 0% is about no effect
CHX counter = counter-screen hit for Shiga toxin inhibitors, cycloheximide | cell reporter, cycloheximide protein synthesis inhibition counterscreen | max response, % | 12% of 300,000 active; in the data active = max response mostly above about 13%, no sharp cut-off; inactive = mostly below about 14%; also: read at 38.3 µM for the half of the compounds with a filed dose; 0% is about no effect
LmPK inhibitor = blocks Leishmania mexicana pyruvate kinase activity | Q27686 | purified LmPK, Kinase-Glo ATP luminescence, 1 h | Potency, µM (series often up to 57.5 µM), for inactives: top-dose activity change, negative = inhibition, hits mostly inhibitors | 0.37% of 290,000 active | AID 1721; also: potency is read from the fitted curve at half-maximal effect; % is scaled to controls: 0 for no effect and ±100 for the full control effect
Target sequence (Q27686 whole entry, looked up): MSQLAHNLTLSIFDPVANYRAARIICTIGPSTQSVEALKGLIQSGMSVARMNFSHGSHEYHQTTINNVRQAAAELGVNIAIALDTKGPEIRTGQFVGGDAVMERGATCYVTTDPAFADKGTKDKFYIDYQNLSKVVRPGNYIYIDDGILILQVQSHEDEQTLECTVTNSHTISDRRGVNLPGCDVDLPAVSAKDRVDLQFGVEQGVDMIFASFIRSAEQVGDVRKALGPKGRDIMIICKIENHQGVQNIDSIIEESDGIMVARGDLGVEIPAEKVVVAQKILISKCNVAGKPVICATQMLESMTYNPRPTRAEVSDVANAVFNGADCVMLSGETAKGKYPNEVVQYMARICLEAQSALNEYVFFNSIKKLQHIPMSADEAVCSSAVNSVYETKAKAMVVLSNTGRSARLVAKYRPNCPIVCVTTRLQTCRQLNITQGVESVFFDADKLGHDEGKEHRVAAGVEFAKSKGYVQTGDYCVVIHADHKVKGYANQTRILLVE
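Kinase-Glo luminescence read after 1 h RT reaction of 0.1 nM LmPK with 0.5 mM PEP and 0.1 mM ADP. Activity scaled between uninhibited and enzyme-free controls.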
Giardia FBPA inh = blocks Giardia fructose-bisphosphate aldolase activity; 0.71% of 290,000 active; A8B2U2; Potency, µM (series often up to 59.6 µM), without a hit: at the top dose activity, negative = inhibition, hits mostly inhibitors; AID 2451; purified Giardia FBPA; also: potency is read from the fitted curve at half-maximal effect; % is scaled to controls: 0 for no effect and ±100 for the full control effect; nearly all actives have a fitted effect of over 55% in size
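Giardia FBPA (40 nM reagent) was preincubated 10 min at RT with compound (up to 57.5 uM final), then substrate plus GAPDH/TPI/NAD/arsenate coupling system with diaphorase/resazurin was added; resorufin fluorescence (525/598 nm) was read after 20 min.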
TbPYK inhibitor = blocks Trypanosoma brucei pyruvate kinase; TbPYK enzyme, Kinase-Glo Plus ATP luminescence, 45 min; Potency, µM (series often up to 76.8 µM), inactives show at the highest dose activity, negative = inhibition, usual class: inhibitors; 0.12% of 410,000 active; also: potency is read from the fitted curve at half-maximal effect; % is scaled to controls: 0 for no effect and ±100 for the full control effect; nearly all actives have a fitted effect of over 50% in size
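ADP (130 uM final) triggers the TbPYK reaction after compound addition; incubation is 45 min at room temperature. Kinase-Glo Plus is then added and luminescence imaged. Normalized data are fitted to concentration-effect curves.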
RE007 growth inh = less growth of the S. pombe RE007 Vpr strain; S. pombe RE007 Vpr strain, BacTiter-Glo ATP luminescence, 24 h; AID 651644; 0.21% of 360,000 active; Potency, µM (top dose mostly 92.2 µM), without a hit: at the highest dose activity change, negative = less growth, usual class: inhibitors; active = well fitted falling curve with a large enough effect; inconclusive = small, poorly fitted or top-dose-only effect; inactive = no such curve, though single readings can be large or run the other way; also: potency is read from the fitted curve at half-maximal effect; % is scaled to controls: 0 for no effect and ±100 for the full control effect; nearly all actives have a fitted effect of over 50% in size
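Fission yeast RE007 carrying one integrated HIV-1 vpr copy, seeded at OD 0.01 in PMG+AL medium with 23 nL pinned compound. Grown 24 h at 30 degrees; viability read by BacTiter-Glo luminescence after 5 min.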
Numbers without * were called inactive; ? = inconclusive; / = no result given; [ ] = remark or other dose. This excerpt belongs to a sample that is enriched for hits. Unless noted, calls follow the shape of the dose curve; as a rule, active = well fitted curve in the direction sought with a large enough effect; inconclusive = small, poorly fitted or top-dose-only effect, or another doubt; inactive = no such curve, though single readings can be large; an effect the other way counts as inactive or inconclusive.

SMILES	Shiga inhibitor	CHX counter	LmPK inhibitor	Giardia FBPA inh	TbPYK inhibitor	RE007 growth inh
CN1CCN(c2nc(-c3ccc(Br)cc3)nnc2-c2ccccc2)CC1	11	22*	1%	-7%	-1%	-21%
COc1cnc(-c2ccccn2)nc1NC(C)C	49	9	-29%	?	6%	-23%
Cc1cccc(NC(=O)CCc2ccccc2)c1C	35	-1	-2%	-5%	4%	9%
O=C(N/N=C/c1cccc(OC(=O)c2ccc3c(c2)OCO3)c1)c1cncc(Br)c1	56*	49*	-4%	1%	-13%	-9%
O=C(Nc1ccc(Cl)cn1)c1cccc(OCc2ccccc2)c1	48*	22*	-13%	4%	-3%	-15%
Cc1nc(NCc2ccccc2)c2nc(-c3ccccc3)n(CCCN(C)C)c2n1	/	/	/	3%	/	/
O=C(O)c1ccc(-c2cccc([N+](=O)[O-])c2)o1	22	5	3%	11%	-1%	-14%
O=C(NNC(=O)c1ccccc1Cl)c1ccco1	42	17*	-6%	0%	8%	-3%
CCCCNC(=O)CSc1nc2cc3c(cc2c(=O)n1CCCC(=O)NCc1ccc2c(c1)OCO2)OCO3	/	/	/	/	-9%	/
Fc1cccc(-c2cc3nc4c(c(N5CCOCC5)n3n2)CCCC4)c1	48*	52*	-3%	1%	-12%	2%
O=c1c2cc(C(F)(F)F)ccc2sn1-c1ccccc1	/	/	/	/	7.1µM*	8.9µM*
CCC(=O)Nc1ccc(-c2cc3ccccc3oc2=O)cc1	107*	38*	-2%	0%	-2%	15%
Cc1ccsc1C(=O)N1CCC(CO)(Cc2ccccc2)CC1	15	-3	3%	1%	6%	14%
CC(C)(C)OC(=O)N/N=C\C=C\c1ccc2c(c1)OCO2	34*	29*	0%	4%	-3%	18%
Cc1cccc(NC(=O)c2sc3nc(C)nc(N4CCOCC4)c3c2C)c1	/	/	/	/	12%	0%
Cc1cc(C)c2c(=O)cc(C(=O)Nc3c(C)n(C)n(-c4ccccc4)c3=O)oc2c1	/	/	/	/	-2%	/
COc1ccc(C)c2sc(N3CCN(C(=O)c4ccco4)CC3)nc12	/	/	/	/	-2%	/
Oc1c(/C=N/Nc2cccc3cccnc23)ccc2ccccc12	90*	74*	-2%	-9%	2%	-17%
COc1ccc(NC(=O)N2CCCC(CCC(=O)N(C)CCc3ccccn3)C2)cc1 (stereo unspecified)	91*	30*	-6%	-18%	-5%	5%
COc1ccc(-c2noc(-c3cccs3)n2)cc1OC	69*	52*	-15%	-1%	-4%	7%
Nc1ccc(S(=O)(=O)c2cc(O)c3ccccc3c2O)cc1	/	/	/	/	11µM*	-4%
CCCn1c(C)nc2c(NCCN3CCOCC3)nc(C)nc21	/	/	/	-2%	/	/
CCN(CC)C(=O)c1c(-c2ccccc2)c(-c2ccccc2)nn(CC)c1=O	/	/	/	/	-2%	/
COc1cc(CNc2ccc(NC(C)=O)cc2)ccc1OCc1ccccc1C	87*	46*	-3%	-7%	0%	-8%
COc1cccc2cc(/C(=N/O)c3ccccc3)oc12	33	26*	0%	-7%	3%	-7%
SMILES	Shiga inhibitor	CHX counter	LmPK inhibitor	Giardia FBPA inh	TbPYK inhibitor	RE007 growth inh
COc1ccc(C2/C=C\CN(C(=O)CC(C)(C)C)C(C)C(=O)N2Cc2ccc(F)cc2)cc1 (stereo unspecified)	-7	6	/	2%	/	/
S=C(NNC(=S)Nc1ccccc1)Nc1ccccc1	56*	42*	-5%	29%	-16%	7%
O=C(Nc1ccccc1)c1cc2ccc3ccccc3c2s1	92*	47*	0%	-1%	-1%	-7%
COc1ccc(NC(=O)Cn2c(=O)n(Cc3ccccc3)c(=O)c3sc4ccccc4c32)cc1	/	/	/	/	1%	/
C=CCOC(/C=C/c1ccccc1)CC (stereo unspecified)	14	10	/	2%	/	/
CCOC(=O)c1ccc(NC(=O)c2ccccc2C)cc1	86*	53*	-13%	-4%	-13%	4%
